Test [1] is described as follows: APR_HepG2_CellLoss_72hr: Apredica 72-hour HepG2 Assay for Cell Loss (AID 2282915). The settings on record: high-content imaging. In outline: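 Cell number comes from Hoechst 33342-labelled nuclei, imaged at 20x after 3.7% formaldehyde fixation. Dosing was 0.39–200 uM, ten concentrations in duplicate, 0.5% DMSO final, for 72 h. Bidirectional fit relative to DMSO baseline.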

A short description of test [2]: APR_HepG2_P-H2AX_72hr: Apredica 72-hour HepG2 Assay for H2AX Phosphorylation (AID 2282916).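 Note: phospho-histone H2A.x immunostain intensity per cell marking DNA damage.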 The settings on record: imaging, actives raise or lower the signal. In outline: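 Phospho-histone H2A.x immunofluorescence, multiplexed with Hoechst and c-Jun, quantified by high-content imaging. Compounds applied to HepG2 for 72 h across ten concentrations (0.39–200 uM, 0.5% DMSO), in duplicate; DMSO baseline.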

Test [3] can be described thus: APR_HepG2_MitoticArrest_72hr: Apredica 72-hour HepG2 Assay for Mitotic Arrest (AID 2282918). The settings on record: high-content imaging, actives raise or lower the signal. The method, boiled down:
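Mitotic arrest in HepG2 is scored from phospho-histone H3 staining after 72 hr dosing across 0.39–200 uM, with DMSO at 0.5% v/v. Nuclei are identified by Hoechst 33342 and fluorescence intensity is quantified per cell.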

The nature of test [4]: APR_HepG2_MicrotubuleCSK_72hr: Apredica 72-hour HepG2 Assay for Microtubule CSK Stabilty (AID 2282919). The settings on record: HepG2 microtubule cytoskeleton, high-content imaging, actives raise or lower the signal. In outline: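 High-content imaging of alpha-tubulin staining in fixed HepG2 cells after 72 hr treatment with ten concentrations from 0.39 to 200 uM (0.5% DMSO). Fitting was bidirectional against DMSO; taxol served as positive control.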

Test [5] is described as follows: APR_HepG2_P-H2AX_24hr: Apredica 24-hour HepG2 Assay for H2AX Phosphorylation (AID 2282920). The conditions noted are these: high-content imaging, actives raise or lower the signal. In outline:
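Signal comes from a FITC-labeled secondary detecting phospho-histone H2A.x in fixed HepG2 cells, quantified by automated imaging at 20x. Dosing ran 24 hr across 0.39–200 uM with 0.5% v/v DMSO.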

Test [6] in a line: APR_HepG2_StressKinase_72hr: Apredica 72-hour HepG2 Assay for Stress Kinase (AID 2282921). The settings on record: HepG2 stress kinase (phospho-c-Jun) imaging, actives raise or lower the signal. The method, boiled down: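 Stress kinase signal is phospho-c-Jun immunofluorescence (1:500 primary, Cy3 secondary) in fixed, permeabilized human HepG2 cells imaged at 20x. Exposure lasted 72 hr over ten concentrations from 0.39 to 200 uM, 0.5% DMSO, in duplicate. Bidirectional fit versus DMSO.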

Test [7] can be described thus: APR_HepG2_StressKinase_24hr: Apredica 24-hour HepG2 Assay for Stress Kinase (AID 2282922). The conditions noted are these: HepG2 stress kinase (phospho-c-Jun) imaging, actives raise or lower the signal. The method, boiled down: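 High-content imaging of phospho-c-Jun immunofluorescence in fixed, permeabilized HepG2 cells after 24 h dosing. Ten concentrations, 0.39 to 200 uM, run in duplicate at 0.5% v/v DMSO; gain or loss of signal versus DMSO.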

Test [8] is described as follows: APR_HepG2_MitoMass_72hr: Apredica 72-hour HepG2 Assay for Mitochondrial Mass (AID 2282924).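 Note: MitoTracker Red CMXRos stain intensity per cell imaged as mitochondrial mass.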 The settings on record: high-content imaging, actives raise or lower the signal. The method, boiled down:
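Readout is imaged MitoTracker Red (250 nM, 30 min, pre-fixation) signal, fitted bidirectionally against DMSO baseline. Human HepG2 liver cells received compound 0.39–200 uM in duplicate for 72 hr, final DMSO 0.5%.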

Test [9] is described as follows: APR_HepG2_NuclearSize_72hr: Apredica 72-hour HepG2 Assay for Nuclear Size (AID 2282925). The conditions noted are these: high-content imaging, actives raise or lower the signal. The method, boiled down:
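Nuclear size was read by high-content imaging of Hoechst 33342 stain after formaldehyde fixation. Compounds ran 72 h on HepG2 at 0.39 to 200 uM, with final DMSO 0.5% v/v. Curves fitted both directions relative to DMSO control.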

The nature of test [10]: ATG_CRE_CIS: Attagene CIS-FACTORIAL HepG2 Assay for human cAMP Responsive Element (CRE) binding protein 3 (AID 2282926). The conditions noted are these: HepG2 CRE cis-reporter, Attagene multiplexed mRNA; actives raise or lower the signal. The method, boiled down:
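Cells carrying cis-regulated reporter constructs respond through their own endogenous factors. After 24 h treatment, RNA is reverse-transcribed, amplified, labelled and sized by capillary electrophoresis; up- and down-regulation are both scored against vehicle.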

The target in test [11] is CCAAT/enhancer-binding protein beta (Homo sapiens) (UniProt P17676). Kind of test: ATG_C_EBP_CIS: Attagene CIS-FACTORIAL HepG2 Assay for human CCAAT/Enhancer Binding Protein (C/EBP) beta (AID 2282927). The settings on record: HepG2 Attagene cis-factorial transcription factor reporter; actives raise or lower the signal. In outline: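 Changes in reporter mRNA, rather than exogenous chimeric receptor activity, reflect native C/EBP signalling in transfected HepG2 cells dosed for 24 h; transcripts are detected by RT-PCR and capillary electrophoresis.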
Sequence of CCAAT/enhancer-binding protein beta (Homo sapiens) (P17676 whole entry, looked up): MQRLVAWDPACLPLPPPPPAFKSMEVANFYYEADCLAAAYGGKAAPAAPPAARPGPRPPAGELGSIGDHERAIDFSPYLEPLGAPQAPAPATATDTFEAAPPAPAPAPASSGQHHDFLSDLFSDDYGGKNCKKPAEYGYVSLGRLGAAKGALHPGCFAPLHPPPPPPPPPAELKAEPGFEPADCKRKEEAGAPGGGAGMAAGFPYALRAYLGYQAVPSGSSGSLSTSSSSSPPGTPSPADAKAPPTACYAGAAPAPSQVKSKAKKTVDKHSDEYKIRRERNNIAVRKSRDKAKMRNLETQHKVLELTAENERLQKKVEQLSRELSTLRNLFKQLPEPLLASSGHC

Test [12] in a line: ATG_CMV_CIS: Attagene CIS-FACTORIAL HepG2 Assay for human CMV (Internal Marker) (AID 2282928).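 Note: endpoint acts as a background internal control marker rather than a target.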 The conditions noted are these: HepG2 CMV promoter reporter, transcription factor profiling; actives raise or lower the signal. In outline: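 Fluorescence intensity of RT-PCR-derived reporter fragments, resolved by capillary electrophoresis, gives the signal. HepG2 liver cells bearing transfected cis-element reporters were treated 24 h; activity in either direction was fit relative to DMSO-treated controls.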

A short description of test [13]: ATG_DR4_LXR_CIS: Attagene CIS-FACTORIAL HepG2 Assay for human Liver X Receptor (LXR), DR4 submotif (AID 2282929). The conditions noted are these: HepG2 Attagene DR4 cis-reporter, mRNA transcription; actives raise or lower the signal. In outline:
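Cells were transfected with multiple reporter transcription units, exposed to chemicals for 24 hours, then lysed for RNA. Reporter mRNA induction was measured by RT-PCR with capillary electrophoresis detection and fitted in both directions relative to DMSO.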

Test [14] addresses Aryl hydrocarbon receptor (Homo sapiens) (UniProt P35869). The test is described as follows: ATG_Ahr_CIS: Attagene CIS-FACTORIAL HepG2 Assay for human Aryl Hydrocarbon Receptor (Ahr) (AID 2282930). The conditions noted are these: HepG2 AhR cis-factorial reporter transcription; actives raise or lower the signal. In outline:
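HepG2, transient MRTU (cis) transfection, 24 h exposure. RNA → cDNA → PCR → 6-FAM primer extension → HpaI 2 h 37 C → CE. Fit: bidirectional, DMSO baseline.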

Test [15] can be described thus: ATG_AP_1_CIS: Attagene CIS-FACTORIAL HepG2 Assay for human Activator Protein 1 (AP-1) (AID 2282931). The settings on record: HepG2 Attagene cis-factorial AP-1 reporter mRNA; actives raise or lower the signal. In outline:
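Endogenous transcription-factor activity in human HepG2 liver cells is read through a cis-promoter reporter transcript, sampled 24 h after dosing. Detection uses RT-PCR with capillary electrophoresis; values come from bidirectional fitting relative to DMSO.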

The nature of test [16]: ATG_AP_2_CIS: Attagene CIS-FACTORIAL HepG2 Assay for human Activator Protein 2 (AP-2) (AID 2282932). The settings on record: HepG2 AP-2 cis-reporter, Attagene transcription factor profiling; actives raise or lower the signal. In outline: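 Endogenous transcription factor activity is reported through transfected multiplex reporter constructs in HepG2, after 24 h of compound exposure. Transcripts were quantified by RT-PCR and capillary electrophoresis of fluorescent fragments. Bidirectional fit against DMSO.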

The target of test [17] is Retinoic acid receptor alpha (Homo sapiens) (UniProt P10276). The test is described as follows: ATG_DR5_RAR_CIS: Attagene CIS-FACTORIAL HepG2 Assay for human Retinoic Acid Receptor Alpha (RARE), DR5 submotif (AID 2282934).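 For AC50: reporter responds to endogenous RAR alpha beta and gamma in HepG2 not RARA alone.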 The settings on record: HepG2 Attagene cis-factorial RARE DR5 reporter, mRNA; actives raise or lower the signal. The method, boiled down:
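HepG2, transient cis-reporter transfection, 24 h exposure. mRNA readout: RT-PCR, FAM label, HpaI cut, capillary electrophoresis. DMSO baseline, gain/loss fitting.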

Test [18] can be described thus: APR_HepG2_p53Act_72hr: Apredica 72-hour HepG2 Assay for p53 Activation (AID 2282923).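 Note: average cellular p53 protein immunofluorescence intensity in HepG2 cells.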 The conditions noted are these: high-content imaging, actives raise or lower the signal. In outline: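 After 72 h with compound (ten points, 0.39 to 200 uM, final DMSO 0.5% v/v), fixed HepG2 cells were labelled with sheep anti-p53 and Hoechst 33342 and imaged; gain or loss versus DMSO scored.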

Test [19] can be described thus: ATG_BRE_CIS: Attagene CIS-FACTORIAL HepG2 Assay for human Bone Morphogenetic Protein (BMP) Response Element (BRE) (AID 2282933). The settings on record: HepG2 BMP response element reporter, Attagene transcription factor profiling; actives raise or lower the signal. In outline:
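After a 24 h chemical treatment, transiently transfected HepG2 cells were lysed for RNA; reporter transcripts were quantified by fluorescent RT-PCR and capillary electrophoresis, normalised to DMSO.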

Calls of active or inactive are those of the source. Rule for the calls: active = hit-call score of the fitted dose curve at least 0.9, where 1 is the maximum; inactive = score below 0.9.

Sequence of Aryl hydrocarbon receptor (Homo sapiens) (P35869 whole entry, looked up): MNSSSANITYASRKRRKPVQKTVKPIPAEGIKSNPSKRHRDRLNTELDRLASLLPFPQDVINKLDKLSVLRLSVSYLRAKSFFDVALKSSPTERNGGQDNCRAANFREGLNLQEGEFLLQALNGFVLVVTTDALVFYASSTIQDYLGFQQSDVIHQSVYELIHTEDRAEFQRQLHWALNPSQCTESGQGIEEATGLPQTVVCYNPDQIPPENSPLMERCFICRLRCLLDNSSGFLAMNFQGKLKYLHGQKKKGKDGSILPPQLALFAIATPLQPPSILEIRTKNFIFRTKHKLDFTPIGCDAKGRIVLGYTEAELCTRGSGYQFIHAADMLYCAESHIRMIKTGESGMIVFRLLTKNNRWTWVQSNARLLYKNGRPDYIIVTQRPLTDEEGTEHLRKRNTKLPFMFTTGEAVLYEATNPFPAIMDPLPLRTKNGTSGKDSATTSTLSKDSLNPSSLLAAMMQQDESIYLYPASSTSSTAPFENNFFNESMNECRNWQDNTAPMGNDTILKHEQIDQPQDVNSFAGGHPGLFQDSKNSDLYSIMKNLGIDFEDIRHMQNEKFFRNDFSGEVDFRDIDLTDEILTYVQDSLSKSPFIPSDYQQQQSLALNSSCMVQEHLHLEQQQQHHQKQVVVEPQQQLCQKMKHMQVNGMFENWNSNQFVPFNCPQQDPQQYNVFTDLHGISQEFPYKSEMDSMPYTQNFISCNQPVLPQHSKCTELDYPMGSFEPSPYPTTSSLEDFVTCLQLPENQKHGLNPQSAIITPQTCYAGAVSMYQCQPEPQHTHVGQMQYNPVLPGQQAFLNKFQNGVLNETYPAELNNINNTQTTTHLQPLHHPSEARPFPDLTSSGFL
Sequence of Retinoic acid receptor alpha (Homo sapiens) (P10276 whole entry, looked up): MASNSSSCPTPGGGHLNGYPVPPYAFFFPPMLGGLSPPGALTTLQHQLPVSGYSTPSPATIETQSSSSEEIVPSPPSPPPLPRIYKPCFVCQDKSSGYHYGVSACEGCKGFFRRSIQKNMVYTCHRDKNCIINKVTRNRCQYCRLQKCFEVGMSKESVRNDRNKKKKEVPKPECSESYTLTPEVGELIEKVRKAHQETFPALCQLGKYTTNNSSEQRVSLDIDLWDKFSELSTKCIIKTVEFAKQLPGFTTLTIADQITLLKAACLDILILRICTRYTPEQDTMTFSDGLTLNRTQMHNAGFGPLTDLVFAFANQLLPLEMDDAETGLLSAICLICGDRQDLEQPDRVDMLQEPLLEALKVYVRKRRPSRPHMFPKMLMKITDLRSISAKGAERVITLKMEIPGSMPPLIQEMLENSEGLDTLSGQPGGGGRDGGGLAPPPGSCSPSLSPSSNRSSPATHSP

`NC(=O)N(O)[C@@H]1COc2cc(OCc3ccccc3)ccc21`: the compound was classed as inactive in test [1], in test [2], in test [3], in test [4], in test [5] and in test [6]. In addition, the compound was called inactive in [7], in test [8], in [9], in [10], in test [11] and in test [12]. Moreover, the result in test [13], in [14], in test [15] and in [16] was inactive. Besides, the AC50 in [17] was 0.406 µM (active).
Take `c1ccc2ncccc2c1`: the compound was called inactive in [1], in [2], in test [3], in test [4], in test [5] and in test [6]. The outcome in test [7], in test [18], in test [8], in test [9], in test [10] and in test [11] was inactive. Besides, the compound was classed as inactive in [12], in test [13], in test [15], in [16] and in test [19]. The AC50 in test [14] is 41.9 µM (active).
Turning to `CC(C)CC(C)O` (stereo not drawn), the call in test [1], in [2], in test [3], in test [4], in test [5] and in [6] was inactive. Moreover, the call in test [7], in test [8], in test [9], in test [10], in test [11] and in test [12] was inactive. The outcome in [13], in [14], in test [15], in [16] and in test [17] was inactive.
Regarding `CCc1ccc(O)c(C(C)(C)C)c1`, the AC50 in test [1] is 80.7 µM (active); in test [2], 79.6 µM (active); in test [3] it was 81.3 µM (active); in [6], 84.8 µM (active); in test [18] it was 71.6 µM (active); in test [15] it was 43.7 µM (active). The outcome in test [4], in test [5], in test [7], in test [8], in test [9] and in [10] was inactive. The outcome in test [11], in test [13], in test [14], in test [16] and in test [19] was inactive.
Turning to `OCc1ccccc1`, the call in test [1], in test [2], in [3], in [4], in test [5] and in [6] was inactive. Also, the result in test [7], in test [8], in test [9], in [10], in test [11] and in [12] was inactive. Further, the compound was classed as inactive in test [13], in test [14], in [15], in test [16], in test [19] and in test [17].
`C=CN1CCCC1=O`: the call in test [1], in [2], in [3], in test [4], in [5] and in [6] was inactive. The compound was called inactive in test [7], in test [18], in test [8], in test [9], in [10] and in test [11]. The outcome in test [12], in [13], in [14], in test [15], in test [16] and in test [19] was inactive.
Take `Cn1cc[nH]c1=S`: the compound was classed as inactive in [1], in [2], in test [3], in test [4], in [5] and in [6]. The compound was called inactive in [7], in [18], in [8], in test [9], in test [10] and in [11]. Moreover, the result in test [12], in test [14], in test [15], in [16] and in [17] was inactive.
In the case of `Cc1nc(-c2ccccn2)ncc1C(=O)Nn1cc(C)c2cc(F)ccc21`, the figures for the AC50 in [1] and in test [3] were 55.3 µM (active) and 72.2 µM (active), respectively. The result in test [2], in test [4], in test [5], in test [6], in test [7] and in [8] was inactive. Further, the outcome in test [9], in test [10], in test [11], in test [12], in test [13] and in test [15] was inactive. In addition, the compound was called inactive in [16] and in [17].

For orientation: AC50 means the concentration giving half of the maximal activity seen.

These data come from PubChem BioAssay (EPA / NIEHS).
